The record followed here is PubChem BioAssay AID868 (SRMLSC, 2007).

In general, inhibition refers to the drop in the measured response relative to a control, in per cent.

The structures appear in SMILES notation. The campaign covered roughly 190,000 compounds. About 3,500 (1.8%) were called active. This is one part of a sample in which actives are shown more often than they occur. A number with no mark means an inactive call.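 The calls were made as follows: active = inhibition above a set limit, 3 SD over mean compound inhibition (cut at about 8.4% in these data); inactive = the rest.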

This test is described as follows: RAM signaling blockers in budding yeast – dse1pr::URA3 reporter, 5-FOA selection, primary screen (AID 868).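 Also: 0% = DMSO-only wells with no growth and 100% = 10 µM 1-NA-PP1 full growth; inhibition rescues growth on 5-FOA so higher OD means more RAM inhibition.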 As to conditions: S. cerevisiae dse1pr::URA3 reporter, 5-FOA growth OD615, 2 d; at 50 µM; active compounds read high; analog-sensitive cbk1-as2 kinase mutant strain.
Turning to `COc1ccc(C(=O)Nc2ccc(S(=O)(=O)Nc3onc(C)c3C)cc2)cc1OC`, the inhibition was 2.49%.
For the compound `Cc1ccc(C(=O)NCCNC(=O)c2ccccc2)cc1`, the inhibition is 0.24%.
With `Cc1cccc(N2C(=O)C3C(c4ccccc4)OC4(C(=O)c5ccccc5C4=O)C3C2=O)c1` (stereo not drawn), the inhibition is 10.5% (active).
The result for `COc1ccc2c(c1)c(=O)c(C(=O)c1ccc(Cl)cc1)cn2CC(=O)Nc1ccc(F)cc1` reads 3.22%.
`O=C(CC(=O)N/N=C\c1ccc(F)cc1)NCCc1ccccc1`: the inhibition was 0.75%.
On to `COc1cc(C=O)c(Br)cc1OCC(=O)NCc1ccccc1`, for which the inhibition was 3.38%.
Take `CCOC(=O)CSC1=C(C#N)C(c2sccc2C)CC(=O)N1` (stereo not drawn): the inhibition was 0%.
The result for `Nc1nc(-c2sc3nc4c(cc3c2N)CCCC4)nc(N2CCOCC2)n1` reads 5.88%; that for `COCC(C)NCc1cc(Br)ccc1OC` (stereo not drawn), 1.56%; that for `C=C(C)c1cccc(C(C)(C)NC(=O)NCCN(CC)CC)c1`, 1.45%.
For the compound `CCCCS(=O)c1snnc1C` (stereo not drawn), the inhibition was -0.12%.
For `CCOC(=O)CSc1nc2c(sc(=S)n2CCc2ccccc2)c(=O)n1Cc1ccco1`, the inhibition was 10.1% (active).
The result for `CCNc1nc(-c2cc3ccccc3o2)cs1` reads 2.09%; that for `COc1ccc(OCC(=O)Nc2ccc(N3CCC(C)CC3)cc2)cc1`, -0.73%.
As for `NC(=O)CCC(NS(=O)(=O)c1ccc(Cl)cc1)C(=O)NCc1ccccc1Cl` (stereo not drawn), the inhibition is 2.16%.
As for `COc1ccc(-c2cc(C(F)(F)F)nc(SCCC(=O)NCc3ccco3)n2)cc1`, the inhibition is 8.41% (active).
As for `CCN(CC(=O)NCc1cccs1)C(=O)c1ccccc1F`, the inhibition was 1.03%.
On to `O=S(=O)(Nc1ncccn1)c1ccc(NS(=O)(=O)c2cccc(Cl)c2Cl)cc1`, for which the inhibition was 1.52%.
In the case of `O=C(NCCc1ccco1)c1nn(Cc2ccccc2)c(=O)c2ccccc12`, the inhibition was 11.2% (active).
As to `CN1C(=O)/C(=C/C=C2\SCCN2C)OC1=S`, the inhibition is 2.52%.
Regarding `CCN(CC)S(=O)(=O)c1ccc2[nH]cc(C(=O)NCCc3ccccc3)c(=O)c2c1`, the inhibition was 6.86%.
With `COC(=O)c1ccc(CN2CCC(CO)(Cc3ccc(OC)cc3)CC2)cc1`, the inhibition is 1.4%.
`O=C(Nc1ccn(Cc2ccccc2F)n1)c1ccc(COc2ccc(Cl)cc2Cl)o1`: the inhibition was 9.18% (active).
For the compound `CCc1nnc(NC(=O)CCC(=O)NCc2ccccc2OC)s1`, the inhibition was 1.08%.
As to `COc1ccc(/C=C/C(=O)Nc2ccc3c(c2)OCCO3)cc1OC`, the inhibition was 1.12%.
Regarding `O=C(O)C1CC=C(Cl)CC1C(=O)NCc1ccccc1` (stereo not drawn), the inhibition is 1.08%.
Regarding `CCc1cccc2c(=O)c(C(=O)NCCCOC)c[nH]c12`, the inhibition is 3.16%.
For the compound `CCCCC(C(=O)OCC(=O)c1ccc(OC)cc1)N1C(=O)c2ccccc2C1=O` (stereo not drawn), the inhibition is 12.2% (active).
The result for `COc1ccc(-c2ccc(CCC(=O)O)n2NC(=O)c2ccc(C(C)(C)C)cc2)cc1` reads 5.38%; that for `COc1ccnc(Oc2ccccc2)n1`, 2.23%; that for `CN1C(=O)/C(=C\c2cc(Br)cs2)c2ccccc21`, 8.8% (active).
The result for `C/C(N)=C(/C#N)C(=O)COC(=O)c1cc(-c2ccccc2)nc2ccc(Br)cc12` reads 3.84%; that for `O=C(Nc1cccc(C(F)(F)F)c1)c1cnccn1`, 3.61%; that for `CC(=O)c1ccc(S(=O)(=O)Nc2ccc(C(=O)NCC(c3ccccc3)N(C)C)cc2)cc1` (stereo not drawn), 1.76%.
Consider `COC(=O)c1nc(NC(=O)c2ccc(C(C)(C)C)cc2)n[nH]1`, for which the inhibition is -0.27%.
For `Cc1ccc(-n2c(O)c(C=Nc3ccc(S(=O)(=O)Nc4ncccn4)cc3)c3ccccc3c2=O)cc1C`, the inhibition is 7.54%.
Consider `Cn1nc(C(F)(F)F)c(C(=O)Nc2cccc(C(F)(F)F)c2)c1SCc1ccc(Cl)cc1`, for which the inhibition was 7%.
As for `COc1ccc(/C=C2\SC(=N)N(c3ccc(F)cc3)C2=O)cc1`, the inhibition was 2.04%.
For the compound `COc1ccc(NS(=O)(=O)c2ccc(NC(=O)c3ccc(N(C)S(C)(=O)=O)cc3)cc2)cc1`, the inhibition was 4.92%.
As to `N/C(=N/O)c1cccn1Cc1ccccc1[N+](=O)[O-]`, the inhibition is 0.13%.
The result for `Cc1cccc(C(=O)Nc2ccc3c(c2)C(=O)N(CC(C)C)C3=O)c1` reads 3.29%.
The value for `COc1cc(OC)c(C(=O)OC(C)C(=O)Nc2cc(C(F)(F)F)ccc2Cl)cc1OC` (stereo not drawn) was 0.5%.
As for `Cn1c(=O)n(Cc2ccco2)c(=N)c2c3c(sc21)CCCC3`, the inhibition was 1.37%.
Consider `COc1c(Br)cc2c(C)c(C(=O)N3CCOCC3)oc2c1Br`, for which the inhibition is 13.5% (active).
Regarding `Cc1ccc(OC(=O)c2ccccc2C(=O)OCC(F)(F)C(F)F)cc1`, the inhibition was 8.9% (active).
As for `O=C1OC(OC(=O)c2ccccc2Br)C(N2CCOCC2)=C1Cl` (stereo not drawn), the inhibition is 1.63%.
The result for `CC(=O)Nc1ccc(NC(=O)CSCc2cnn(-c3ccccc3)c2-n2cccc2)cc1` reads 0.44%; that for `CCOC(=O)/C(C#N)=C/c1ccc(N2CCN(Cc3ccccc3)CC2)cc1`, -1.52%.
As for `O=C(CCC(=O)OCc1ccc(Cl)cc1)Nc1ccccc1`, the inhibition is -0.63%.
As for `Cc1ccccc1CSCCNC(=O)c1ccc(Cl)c(S(=O)(=O)N2CCOCC2)c1`, the inhibition is 7.41%.
With `COc1ccc(CCNC(=O)C(=O)NCc2ccccc2C)cc1OC`, the inhibition is 0.77%.
In the case of `COc1cccc(-c2nn(C)c3sc(C(=O)N4CCN(c5ccccc5)CC4)cc23)c1`, the inhibition was 8.94% (active).
Take `COc1ccc(-c2noc(-c3cccc(OC)c3OC)n2)cc1OC`: the inhibition was 8.94% (active).
Take `CCOC(=O)CSC1=C(C#N)C(c2ccco2)C(C(=O)OCc2ccccc2)=C(C)N1` (stereo not drawn): the inhibition is 17.6% (active).
With `CCOC(=O)Cc1csc(SCC(=O)NC(C)C23CC4CC(CC(C4)C2)C3)n1` (stereo not drawn), the inhibition is 0.91%.
Consider `COc1ccc([N+](=O)[O-])cc1NC(=O)CCc1ccccc1`, for which the inhibition was 0.95%.
The value for `O=C(NNC(=S)NCc1ccccc1)c1ccc(OC(F)F)cc1` was 1.5%; that for `CC(C)Nc1nnc(SCC(=O)/C=C2\N(C)c3ccccc3C2(C)C)s1` was 10.6% (active).
Take `Cc1cccc(N2CCN(C(=O)c3cnn4c(C(F)F)cc(-c5ccccc5)nc34)CC2)c1C`: the inhibition was 12.1% (active).
As to `Cc1cc(C)c(C#N)c(SCC(=O)NN2CC(=O)N(c3ccccc3F)CC2=O)n1`, the inhibition is 1.88%.
`Cc1ccc(-c2nn(-c3ccccc3)cc2/C=C/C(=O)Nc2cccc(S(N)(=O)=O)c2)cc1`: the inhibition was 4.87%.
Consider `CCOC(=O)NN1C(=O)c2ccccc2NC1c1ccccc1O` (stereo not drawn), for which the inhibition was -0.54%.
`O=C(COC(=O)c1cnccn1)Nc1cccc2ccccc12`: the inhibition is -0.14%.
Consider `O=C(CN1CCOCC1)Nc1c(Cl)cc(Cl)cc1Cl`, for which the inhibition is -0.37%.
On to `Cc1cccc(NS(=O)(=O)c2ccc(C)c(C(N)=O)c2)c1`, for which the inhibition was 0.63%.
On to `NS(=O)(=O)c1cccc(NC(=O)CSc2nc3ccccc3n2-c2ccccc2)c1`, for which the inhibition is 6.21%.
For the compound `CCOC(=O)/C(N=Nc1cc(C(=O)O)cc(C(=O)O)c1)=C(\O)CCl`, the inhibition is 0%.
For `CN1CCN(c2ccc(S(=O)(=O)N3CCCCC3)cc2NC(=O)Cc2ccccc2F)CC1`, the inhibition was 1.32%.
In the case of `Cc1c(CN2CCCCC2)c(O)n(CCO)c(=O)c1C#N`, the inhibition was 1.68%.
For the compound `COCCNC(=O)C(OC(=O)c1cccs1)c1ccc(F)cc1` (stereo not drawn), the inhibition was 0.51%.
For `CC(=O)Nc1ccn(Cc2c(F)cccc2Cl)n1`, the inhibition is 0.11%.
The value for `O=C(NCc1ccc(Cl)cc1)NCc1ccc(Cl)cc1` was 2.41%; that for `O=C(CSCc1ccc(Br)cc1)Nc1ccc(S(=O)(=O)N2CCCCCC2)cc1` was 19.5% (active).
The value for `CCc1ccccc1NC(=O)Cc1cn(C)c2ccccc12` was 1.88%; that for `CN(CC(=O)N1CCN(c2ccccc2)CC1)S(=O)(=O)c1cccs1` was 1.71%.
Turning to `Cc1noc(NS(=O)(=O)c2ccc(N/C=C/C(=O)c3ccccc3)cc2)c1C`, the inhibition was 11.4% (active).
With `Cc1cccc(C2=N/C(=C/c3cccs3)C(=O)O2)c1`, the inhibition was 4.44%.
With `Cc1cc([N+](=O)[O-])ccc1NC(=O)c1ccc(NC(=O)C(C)C)cc1`, the inhibition was 0%.
The value for `Cc1csc(NC(=O)c2ccc(-c3ccc(Cl)cc3Cl)o2)n1` was 0.54%.
The result for `O=C(N/N=C/c1ccc([N+](=O)[O-])cc1)C(=O)N1CCCC1` reads 1.52%; that for `CCN(CC)S(=O)(=O)c1ccc(N(C)Cc2ccc(C(F)(F)F)cc2)nc1`, 11.1% (active); that for `Cn1c(-c2ccc(F)cc2)cnc1SCC(=O)NCc1ccco1`, 1.92%.
With `CN1CCN(C(=O)CCc2ncc(C(F)(F)F)cc2Cl)CC1`, the inhibition is -0.55%.
The result for `COc1ccc(CCNC(=O)CCn2c(=O)c3ccccc3n(CC(=O)NCC3CCCO3)c2=O)cc1OC` (stereo not drawn) reads 4.36%.
Regarding `Cc1ccccc1CN1C[C@@H]2C[C@@H](c3ccc4nsnc4c3)N3CCC[C@@]23C1=O`, the inhibition is 1.56%.
As to `Cc1ccc(Cl)cc1NC(=O)COC(=O)CC(C)(C)C`, the inhibition was -1.53%.
Consider `N#C/C(=C(/O)COc1cccc2ccccc12)c1nc2ccccc2[nH]1`, for which the inhibition was 2.62%.
On to `Cc1ccc(NC(=O)c2ccn(C(=O)Nc3ccccc3)n2)c(C)c1`, for which the inhibition is 1.13%.
In the case of `COC(=O)c1ccccc1Sc1c(/C=N/OCc2ccc(Cl)cc2)c(C(F)(F)F)nn1C`, the inhibition was 8.63% (active).
Consider `COc1cccc(NC(=O)c2ccc3c(SCC(=O)O)c4c(nc3c2)CCCC4)c1`, for which the inhibition was 6.04%.
As to `CCOc1cc(NS(=O)(=O)c2ccc(OC)cc2)c(OCC)cc1NC(C)=O`, the inhibition is 3.5%.
Regarding `CCCCc1nc(NCCN)c(C#N)c2c1CSC(C)(C)C2`, the inhibition is 1.35%.
For `O=C(CCCN1C(=O)/C(=C/c2ccccc2)SC1=S)Nc1ccc(O)cc1`, the inhibition was 0.63%.
